PubChem BioAssay
Calls of active or inactive are those of the source.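 How the source made its calls, unless noted: active means inhibition of the reporter signal at or above 50%; inactive means inhibition below 50%.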

Tests used:
[1] = inhibitors of TNFa-induced NFkB p65 translocation, primary screen, imaging, HUVEC, MLSMR starter and 10KST1 sets (AID 438;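 active means inhibition above 20% together with a positive visual image hit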;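 further: compound added about 3h40 before a 20 min TNFalpha stimulation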;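 on inhibition: signal is the nuclear over cytoplasmic p65 intensity ratio per well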); details: HUVEC TNFa-induced p65 nuclear translocation; cell count: measured here: nuclei count (cytotoxicity indicator), at 2.08 µM; inhibition: at 2 µM, stronger effect = higher value, 0% TNFa-plus-vehicle, 100% no-TNFa wells
[2] = inhibitors of mutant huntingtin aggregation, primary screen, imaging, exon1htt(103Q)mCFP cells, high-content imaging (AID 483;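 active means visual image review flags a hit and inhibition of aggregation exceeds 20%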;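 further: compound exposure lasted 3 days before fixation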;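 on nuclei count: percent of the per-plate median nuclei count of sample wells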); details: exon1htt(103Q)mCFP cell line, aggregate imaging, at 2 µM; inhibition of aggregation: stronger effect = higher value; nuclei count: measured here: cell count, toxicity
[3] = inhibitors of E-selectin induction by TNFa, primary screen, imaging, HUVEC, immunofluorescence, MLSMR starter and 10KST1 sets (AID 487;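 active means visually confirmed hit in the image check and inhibition above 20%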;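 on inhibition: signal is fraction of cell area covered by stained E-selectin grains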;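 on nuclei count: 100% = median nuclei count of all wells on the same plate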); details: HUVEC TNFalpha-induced E-selectin immunofluorescence imaging, at 2 µM; inhibition: stronger effect = higher value; nuclei count: measured here: cell number, toxicity
[4] = target: Voltage-gated potassium channel subunit beta-2 (Rattus norvegicus) (UniProt P62483); assay: KvBeta enzyme negative modulators, primary screen, biochemical, NADPH fluorescence (AID 622;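 active means fluorescence slope higher than the sample average by over 3 SD, cut at about -0.22 in these data, passing the limit was not always enough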;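 further: slope of raw intensity against log time taken from 70 to 1610 s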); details: recombinant KvBeta, 4-cyanobenzaldehyde reduction, at 10 µM, stronger effect = higher value
Sequence of Voltage-gated potassium channel subunit beta-2 (Rattus norvegicus) (P62483 whole entry, looked up): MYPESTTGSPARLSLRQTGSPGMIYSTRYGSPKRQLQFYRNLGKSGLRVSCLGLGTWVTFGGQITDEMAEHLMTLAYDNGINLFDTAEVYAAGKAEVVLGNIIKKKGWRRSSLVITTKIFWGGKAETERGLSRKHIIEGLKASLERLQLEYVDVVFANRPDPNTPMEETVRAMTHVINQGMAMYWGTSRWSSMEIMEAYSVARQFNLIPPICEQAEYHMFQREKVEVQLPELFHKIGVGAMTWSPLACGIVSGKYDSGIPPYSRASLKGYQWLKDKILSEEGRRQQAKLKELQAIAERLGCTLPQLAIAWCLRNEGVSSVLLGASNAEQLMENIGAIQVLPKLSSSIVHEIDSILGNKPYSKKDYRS

[5] = target: Voltage-gated potassium channel subunit beta-2 (Rattus norvegicus) (UniProt P62483); assay: KvBeta positive modulators, primary screen, biochemical, NADPH fluorescence (AID 623;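 active means NADPH fluorescence slope more negative than the mean of all samples by about 3 SD, 99.7% confidence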;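 further: fluorescence intensity change per second fitted from 20 to 320 s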); details: Recombinant KvBeta, NADPH fluorescence decrease slope, 10 min; at 10 µM; stronger effect = lower value
[6] = target: Alpha-2C adrenergic receptor (Homo sapiens) (UniProt P18825); assay: modulators of alpha2C/GIRK thallium flux, primary screen, cell-based, HEK293 alpha2C/GIRK1/2 (AID 624;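 active means fluorescence slope after compound addition differing from the mean of all screened samples at 99.7% confidence, in either direction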;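 further: slope of fluorescence ratio to pre-addition baseline per second over 15 to 24 s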); details: thallium flux BTC fluorescence, at 10 µM, actives lie on both sides
Sequence of Alpha-2C adrenergic receptor (Homo sapiens) (P18825 whole entry, looked up): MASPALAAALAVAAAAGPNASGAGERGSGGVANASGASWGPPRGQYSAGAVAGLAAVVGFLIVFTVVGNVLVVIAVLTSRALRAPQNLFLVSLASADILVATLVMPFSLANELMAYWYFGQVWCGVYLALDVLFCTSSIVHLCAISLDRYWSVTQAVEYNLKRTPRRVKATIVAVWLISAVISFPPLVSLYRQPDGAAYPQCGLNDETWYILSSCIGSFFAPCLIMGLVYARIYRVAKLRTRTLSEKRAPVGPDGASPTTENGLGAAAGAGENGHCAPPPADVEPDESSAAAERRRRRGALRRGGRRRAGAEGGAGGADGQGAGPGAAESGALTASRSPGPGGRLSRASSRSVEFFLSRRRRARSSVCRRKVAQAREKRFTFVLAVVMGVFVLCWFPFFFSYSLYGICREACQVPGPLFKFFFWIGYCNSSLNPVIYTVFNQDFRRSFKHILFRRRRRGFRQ

[7] = inhibitors of Sendai virus-induced IRF3 signaling, primary screen, TLR/RLR signaling modifier project, cell-based, Sendai virus stimulus, luciferase, 10K MLSCN set (AID 602276;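 active means inhibition at or above 50% at 10 µM; inactive means inhibition below 50%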;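 further: firefly luciferase from ISG56 promoter only with Renilla not read in this screen; 0% = Sendai virus plus DMSO and 100% = medium plus DMSO without virus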); details: HEK293 RL24 IRF3 luciferase reporter, at 10 µM, stronger effect = higher value
[8] = inhibitors of poly I:C-induced TLR3 signaling, primary screen, cell-based, poly I:C stimulus, luciferase, 10K MLSCN set (AID 602277); details: HEK293-TLR3 RL24 IRF3 luciferase reporter, at 10 µM, stronger effect = higher value

Compound | cell count [1] | inhibition [1] | inhibition of aggregation [2] | nuclei count [2] | inhibition [3] | nuclei count [3] | fluorescence slope [4] | NADPH fluorescence slope [5] | slope [6] | inhibition [7] | inhibition [8]
Clc1ccc(CSc2nnc(Cn3cnc4ccccc43)o2)cc1 | 618 | -2.5% (inactive) | 20.9% (inactive) | 72.2% | -1.1% (inactive) | 98.2% | -0.48 (inactive) | -1.4e-05 (inactive) | 0.00613 (inactive) | -20.9% (inactive) | -27.5% (inactive)
COCCn1nnnc1CN1CCC(Cc2ccccc2)CC1 | 513 | -16.4% (inactive) | -12.1% (inactive) | 113% | -71.7% (inactive) | 96.1% | -0.484 (inactive) | -6.1e-05 (inactive) | 0.00482 (inactive) | 12.6% (inactive) | 13.6% (inactive)
CCOC(=O)C1CCCN(CCCc2ccccc2)C1 (stereo not drawn) | 361 | -17.4% (inactive) | -1.3% (inactive) | 118% | -32.5% (inactive) | 108% | -0.438 (inactive) | -2.5e-05 (inactive) | 0.00567 (inactive) | 6.58% (inactive) | 38% (inactive)
COc1ccc(-c2nc(C(N)=O)c3[nH]c(=O)n(-c4cccc(Cl)c4)c3n2)cc1OC | 743 | -1% (inactive) | 7.2% (inactive) | 100% | -63.8% (inactive) | 114% | -0.521 (inactive) | -3e-05 (inactive) | 0.00698 (inactive) | 3.83% (inactive) | 6.23% (inactive)
Cc1cc(C)nc(/N=C2\NC(=O)CC(C(=O)O)N2c2ccc(Cl)cc2)n1 (stereo not drawn) | 639 | -9.7% (inactive) | 0.5% (inactive) | 101% | -44.1% (inactive) | 107% | -0.552 (inactive) | -2.8e-05 (inactive) | 0.00735 (inactive) | 11.6% (inactive) | 34.3% (inactive)
CCCCS(=O)(=O)NC1=NCN(CCOC(=O)c2ccccc2)CN1 | 305 | 0.8% (inactive) | 5.7% (inactive) | 116% | -50.4% (inactive) | 112% | -0.496 (inactive) | -4.1e-05 (inactive) | 0.0043 (inactive) | 13.9% (inactive) | 20.7% (inactive)
COC(=O)C1CCN(C(=O)c2sc3nc(-c4ccc(F)cc4)cn3c2C)CC1 | 654 | -6.1% (inactive) | -14.7% (inactive) | 105% | -65.8% (inactive) | 120% | -0.487 (inactive) | -4.6e-05 (inactive) | 0.00421 (inactive) | 10.2% (inactive) | 3.27% (inactive)
COc1ccc(S(=O)(=O)N2CN(Cc3ccco3)c3nc4ccccc4nc32)cc1 | 600 | -3.6% (inactive) | -1.4% (inactive) | 82.9% | -118% (inactive) | 134% | -0.605 (inactive) | -1.5e-05 (inactive) | 0.00619 (inactive) | 10.9% (inactive) | 20% (inactive)
Cc1nc(CNS(=O)(=O)c2cccc(F)c2)cs1 | 307 | 5% (inactive) | 14.1% (inactive) | 87.9% | -10.3% (inactive) | 92.4% | -0.506 (inactive) | -3.7e-05 (inactive) | 0.00673 (inactive) | 7.13% (inactive) | 20.4% (inactive)
O=C(O)C1C2CCC(O2)C1C(=O)NCCC1=CCCCC1 (stereo not drawn) | 465 | 10.4% (inactive) | -18.3% (inactive) | 105% | -112% (inactive) | 117% | -0.331 (inactive) | -5.8e-05 (inactive) | 0.0055 (inactive) | 1.86% (inactive) | 13.6% (inactive)
COc1ccc(C(c2nnnn2C2CCCC2)N2CCC(C)CC2)c(OC)c1 (stereo not drawn) | 584 | -7.1% (inactive) | -6.5% (inactive) | 102% | -5.7% (inactive) | 109% | -0.571 (inactive) | 1.2e-05 (inactive) | 0.005 (inactive) | 2.52% (inactive) | 3.27% (inactive)
O=S(=O)(NCC(c1cccnc1)N1CCN(c2ccccc2)CC1)c1cc(F)ccc1F (stereo not drawn) | 524 | -6.2% (inactive) | 9% (inactive) | 51.3% | -75.8% (inactive) | 115% | -0.508 (inactive) | 5.2e-05 (inactive) | 0.00657 (inactive) | 21.7% (inactive) | 20.8% (inactive)
Cc1nc2c(-c3ccc(F)cc3)c(C)nn2c(C)c1CCC(=O)NC(C)CCc1ccco1 (stereo not drawn) | 791 | 0.6% (inactive) | -37.7% (inactive) | 99.5% | -23.2% (inactive) | 110% | -0.568 (inactive) | -3.3e-05 (inactive) | 0.00479 (inactive) | 4.5% (inactive) | 26.9% (inactive)
CCN(CCCNC(=O)COc1cc(=O)n(CC)c2ccccc12)c1ccccc1 | 377 | 0.6% (inactive) | 1.3% (inactive) | 104% | 13.8% (inactive) | 96.1% | -0.501 (inactive) | -4e-05 (inactive) | 0.00565 (inactive) | 5.07% (inactive) | 7.25% (inactive)
Cc1nc(SCC(=O)Nc2cc(C)on2)c2c3c(sc2n1)CCCC3 | 461 | 2.5% (inactive) | -13.2% (inactive) | 93.7% | -33.9% (inactive) | 110% | -0.579 (inactive) | -5.9e-05 (inactive) | 0.00594 (inactive) | 6.61% (inactive) | 11.9% (inactive)
COCc1[nH]nc2c1C(c1cc(OC)c(O)c(OC)c1)C(C#N)=C(N)O2 (stereo not drawn) | 397 | -1.6% (inactive) | -17% (inactive) | 115% | -26.1% (inactive) | 117% | -0.502 (inactive) | -4.1e-05 (inactive) | 0.0049 (inactive) | 17.4% (inactive) | 21.1% (inactive)
Cc1cc2c(cc1C)C(=O)NC(C)(C)C2 | 417 | -1.1% (inactive) | -12.1% (inactive) | 108% | -20.1% (inactive) | 120% | -0.375 (inactive) | 6.6e-05 (inactive) | 0.01 (inactive) | -1.09% (inactive) | 0.395% (inactive)
O=C1NC2(Nc3ccccc31)C(=O)Nc1ccccc12 (stereo not drawn) | 361 | -4.3% (inactive) | 6.1% (inactive) | 102% | -129% (inactive) | 106% | -0.355 (inactive) | -4.5e-06 (inactive) | 0.00484 (inactive) | 13.7% (inactive) | 37.4% (inactive)
O=C(CCn1c(=S)[nH]c2cc3c(cc2c1=O)OCO3)N1CCN(C2CCCCC2)CC1 | 473 | 4.3% (inactive) | 4.1% (inactive) | 129% | 28.2% (inactive) | 85.3% | -0.476 (inactive) | -9.8e-07 (inactive) | 0.00668 (inactive) | 3.29% (inactive) | 33.1% (inactive)
CCc1nn2c(=O)cc(CSc3nc4sc5c(c4c(=O)n3C)CCCC5)nc2s1 | 536 | -14.1% (inactive) | -13.9% (inactive) | 118% | 38% (inactive) | 65.2% | -0.598 (inactive) | 4.1e-05 (inactive) | 0.00602 (inactive) | -3.07% (inactive) | -3.25% (inactive)
CCc1nnc(NC(=O)C2CC(=O)N(Cc3ccco3)C2)s1 (stereo not drawn) | 428 | 7.3% (inactive) | -11.1% (inactive) | 104% | -0.2% (inactive) | 106% | -0.507 (inactive) | -6.1e-05 (inactive) | 0.00457 (inactive) | 13.8% (inactive) | 22.1% (inactive)
CCOCCCn1c(=NC(C)=O)c(C(=O)OCC)cc2c(=O)n3ccccc3nc21 | 473 | -3.3% (inactive) | 2.4% (inactive) | 108% | -119% (inactive) | 129% | -0.114 (inactive) | -3.8e-05 (inactive) | 0.00394 (inactive) | -7.28% (inactive) | -15% (inactive)
CC1CC(C)CN(c2ncnc3c2cnn3-c2ccc(Cl)cc2)C1 (stereo not drawn) | 584 | 3.4% (inactive) | 12.1% (inactive) | 79.5% | -52.4% (inactive) | 112% | -0.504 (inactive) | -2e-05 (inactive) | 0.00874 (inactive) | 37.3% (inactive) | 11.5% (inactive)
Cc1ccc(NC(=O)c2cc(S(=O)(=O)N3CCC4(CC3)OCCO4)ccc2F)cc1 | 369 | -3.3% (inactive) | 12.5% (inactive) | 102% | -43.7% (inactive) | 108% | -0.441 (inactive) | 3.1e-05 (inactive) | 0.0033 (inactive) | -8.15% (inactive) | -22.3% (inactive)
Cc1cc(Oc2ccccc2)nc(-c2ccccc2)n1 | 763 | 4.4% (inactive) | -2.1% (inactive) | 99.1% | 62.8% (active) | 70.6% | -0.484 (inactive) | -8.7e-05 (inactive) | 0.00573 (inactive) | -19.4% (inactive) | -47.5% (inactive)
O=C(CCN1C(=O)c2ccccc2C1=O)NCCN1CCOCC1 | 377 | -10.6% (inactive) | 10.7% (inactive) | 96.7% | -6% (inactive) | 97% | -0.452 (inactive) | 2.7e-05 (inactive) | 0.00342 (inactive) | -7.29% (inactive) | 20.7% (inactive)
O=C1CCCC2=C1C1(CCCC1)N=C(Nc1nc3ccccc3s1)N2 | 687 | -4.4% (inactive) | -42.8% (inactive) | 139% | -39.4% (inactive) | 117% | -0.257 (inactive) | -9.3e-06 (inactive) | 0.00377 (inactive) | 10.1% (inactive) | 2.82% (inactive)
CC(C)CCN1CC(C(=O)NCc2ccccc2)CC1=O (stereo not drawn) | 538 | 2.2% (inactive) | 2.7% (inactive) | 121% | -57.7% (inactive) | 108% | -0.288 (inactive) | -1.6e-05 (inactive) | 0.00611 (inactive) | 30.7% (inactive) | 14.3% (inactive)
